# Test results as given in ChEMBL document CHEMBL4513216, “Probing the Open Global Health Chemical Diversity Library for Multistage-Active Starting Points for Next-Generation Antimalarials” (ACS Infect Dis, 2020).
# Out of some 69,000 compounds screened, about 8,600 (12%) showed an effect of 50% or more. The list comes from a sample in which strong results are over-represented; it also holds similar structures and randomly drawn compounds.
# Test system: Plasmodium berghei
# Assay: Screen against P. berghei liver stage (PbLuc), transformed with Luciferase, at 10uM
# Type: functional, HepG2
# Settings: tested at 10 uM
row,SMILES,INHIBITION
1,Cc1cccc(N2CC[C@@H]3CN(Cc4csc(C)n4)CCO[C@@H]3C2)n1,66.5%
2,Cc1cc(C[C@@H]2CCC[C@H]2NCc2cccc(F)c2F)on1,15.9%
3,COC1CCN(c2ccc(F)cc2CN(C)CC(N)=O)CC1,-3.83%
4,COc1ccccc1CC(=O)NCc1ccnc(NC2CC2)c1,75.7%
5,CC(=O)c1ccc(CNC(=O)c2cc(C#N)cn2C)nc1C,12%
6,CCCn1ccnc1-c1cccc(NC(=O)C2CCCOC2)c1 (centres undefined),55%
7,Cc1nc(N2CCOCC2)nc2c1CN(C(=O)C(C)C)CC2,5.04%
8,COc1ccc(N2CCN(CC(O)c3ccc(C)cc3C)CC2)cc1 (centres undefined),41.6%
9,CCN(c1cccc(F)c1)S(=O)(=O)c1cc(C(=O)O)cc2c1CCC2,38.6%
10,CCS(=O)(=O)c1ccccc1N1CCC(NC(=O)NC2CCCC2)CC1,-28.9%
11,CNCCNc1ccc(-c2nc(-c3cccc(OC)c3OC)no2)cn1,25.8%
12,CN(C)C(=O)CN1CCC2(CCCN(Cc3cccn3C)C2)C1=O (centres undefined),-10.2%
13,CCOCCN1Cc2ncn(C)c2C(COCC2CCOCC2)C1 (centres undefined),36.9%
14,O=C(CCS(=O)(=O)c1ccccc1)N1CCCC(n2cccn2)C1 (centres undefined),34.5%
15,Cc1cc(C(=O)N(C)CCCn2cccn2)nc(N)n1,64.1%
16,Cc1c(Br)c(C(F)(F)F)nn1C(C)C(=O)O (centres undefined),8.49%
17,CCc1nc(CN(C)C2CCN(CCc3cccs3)C2)no1 (centres undefined),-79.1%
18,Cc1noc([C@@H]2C[C@@H]3CCN(c4nnc(C)s4)C[C@H]3O2)n1,-21.1%
19,COCCN1C(=O)CCC12CCN(C(=O)NC(C)C)CC2,-38.4%
20,Cc1nc2cc(=O)[nH]n2c(C)c1CC(=O)NCc1ccc(C#N)cc1,41.2%
21,COC(=O)CCn1ccc(=O)c2ccc(OC)cc21,-7.53%
22,Cc1cccc(Oc2ccccc2CNC(=O)C2CCC(=O)NC2)c1 (centres undefined),37.9%
23,Cc1ncc(-c2ccnc(SCCN)n2)c(-c2ccco2)n1,42.6%
24,Cn1cc(CN2CCC3(CCCN(Cc4ccccn4)C3)CC2)cn1,-3.19%
25,Cc1ncc(-c2ccnc(N3CC[C@H](O)C3)n2)c(-c2cccnc2)n1,-13.7%
26,O=S1(=O)CCC(CNc2cc(-c3ccccc3)nc3ccnn23)C1 (centres undefined),93.6%

row,SMILES,INHIBITION
1,Cc1ncoc1C(=O)N1CCOC(CCCC(C)C)C1 (centres undefined),-7.81%
2,O=S(=O)(c1cncc(F)c1)N1CCSC2(CCCCC2)C1,28.5%
3,Cc1cc(N2CCN(C(=O)c3cc(Cl)c[nH]3)CC2)nc(C)n1,5.76%
4,C[C@@H]1CN(C(=O)C2(Cn3cccn3)CC2)CC[C@@]1(O)C1CC1,24.205%
5,NC(=O)c1cn[nH]c1C1CCCN1C(=O)c1ccccc1 (centres undefined),6.26%
6,CCn1nc(C)c(NC(=O)CN(C)C(C)c2ccon2)c1C (centres undefined),-22.1%
7,CCn1cnnc1CNC(=O)c1ccc(Br)cc1F,56.5%
8,COc1ccc(C(=O)Nc2cccc(SC)c2)c(OC)n1,-138%
9,O=C(c1cccnc1)N1CCN2C[C@H](Oc3cncnc3)C[C@H]2C1,55.5%
10,Cc1ccc(O)c(C(=O)N2CCCC(NC(=O)C(C)C)C2)c1 (centres undefined),5.9%
11,CC(C#N)CSc1ccccc1NCC(=O)NC(=O)NC(C)(C)C (centres undefined),61.3%
12,Cc1ncsc1C(=O)N1CCCC(c2cc(C(F)F)n3ncnc3n2)C1 (centres undefined),5.11%
13,COc1c(CNCC(O)c2ccc(C)cc2)c(C(C)C)nn1C (centres undefined),-6.14%
14,CN(c1nc(Cn2cc(Br)ccc2=O)cs1)C1CC1,0%
15,CC(C)N1CCO[C@@H]2CN(C(=O)Cc3cccs3)CC[C@@H]2C1,59.3%
16,COCCN1C(=O)CO[C@H]2CN(S(=O)(=O)c3ccccc3)C[C@H]21,-6.3%
17,Cc1cccc(CN2C[C@@H]3OCCN(S(=O)(=O)N(C)C)[C@@H]3C2)c1,-7.94%
18,Cc1nc(C(C)Nc2ncnc3c2CCNCC3)c(C)s1 (centres undefined),-10.9%
19,Cc1cc(-c2nn(C)c(Cl)c2CN2Cc3ccccc3C(O)C2)no1 (centres undefined),51.8%
20,CCc1c(C)nc(C2CCCN2C(=O)c2cc(C)no2)nc1O (centres undefined),30.4%
21,COc1ccccc1C(C)(C)NC(=O)Nc1ccc(F)c(C(N)=O)c1,-16.9%
22,Cc1ccccc1C(Nc1ncnc2c1CCNC2)c1ccccc1 (centres undefined),36.8%
23,Cc1nn(C)cc1-c1cc(C(F)(F)F)nc(NC2CCCCC2)n1,58.9%
24,CNc1ccnc(N2C[C@@H](C)[C@](O)(C3CC3)C2)n1,39.9%
25,Fc1cc(CN2CCOC3(CCOCC3)C2)ccc1Cl,-27.8%
26,O=C(C1CC(F)(F)C1)N1C[C@@H]2CN(Cc3ccoc3)CCO[C@@H]2C1,-35.1%

row,SMILES,INHIBITION
1,Cc1cnn(CCNCc2c(C)nn(C)c2Cl)c1,19.2%
2,Cc1cnc(N2CC[C@@H]3O[C@@H](COCc4ccccn4)CC[C@@H]32)nc1,41.6%
3,COCCCNC(=O)c1cc(-c2cnc(N(C)C)nc2)cn1CC1CC1,-22.1%
4,CN(C)S(=O)(=O)N1CC[C@]2(C[C@@H](Oc3cccnc3)CO2)C1,21.8%
5,CC(C)NC1CCN(CCc2ccc3c(c2)CCO3)CC1,35.1%
6,CN(Cc1cnn(C)c1)C(=O)Nc1cccnc1-n1cccn1,-24.9%
7,CCN(Cc1noc(C)n1)C(=O)CCn1c(C)cc2ccccc21,58.5%
8,O=C(c1n[nH]cc1Cl)N1CCCC(n2nnc3cc(F)ccc32)C1 (centres undefined),38.8%
9,Cc1nc(CN(C)C(=O)CN(C)C)nc2c1CCC(=O)N2CCC(C)C,7.43%
10,CCN1CCOC(CNCc2ccc(OCc3ccccn3)cc2)C1 (centres undefined),3.5%
11,N#Cc1cccc(C(=O)N2CC[C@H]3[C@H]2CCN3CC2CC2)c1,12.4%
12,CCOc1cc(C)nc(N2CCN(C(=O)CC)CC2)n1,8.25%
13,Cc1ccc(CN2CC[C@@H]3[C@@H](CO[C@H]3CN3CCN(C)CC3)C2)s1,-35.9%
14,Cc1ccc2c(c1)OC(C)CN2C(=O)CCc1cccnc1 (centres undefined),43.4%
15,CNc1cc(C)nc(NCc2cc(C)cc3c(C)c(C)[nH]c23)n1,76.7%
16,Cn1ccc2c(C(=O)N3CCCC3c3noc(C4CC4)n3)cccc21 (centres undefined),19.2%
17,CN1[C@@H](c2ccccc2)[C@@H](C(=O)NCC2CCOCC2)C[C@@]1(C)C(=O)O,41.5%
18,Cn1ncc2c1CN(Cc1cccnc1)CC2COCC1CC1 (centres undefined),53.5%
19,CN1CC(C(=O)NCCc2ccc3c(c2)OCCO3)CC1=O (centres undefined),27.7%
20,COc1cccc(CNCc2cccnc2-n2cccn2)c1OC,16.2%
21,O=C(c1ccsc1)N1C[C@@H]2C[C@@H](c3nnc(C4CC4)o3)O[C@@H]2C1,-31.6%
22,CS(=O)(=O)N1CCN(C(=O)c2cccc(Cl)c2)CC2(CNC(=O)C2)C1 (centres undefined),13.7%
23,c1ccc(Cn2cccn2)c(CNCC2CNc3ccnn3C2)c1 (centres undefined),45.8%
24,CCS(=O)(=O)N1CCCC2(COCCN(c3cnccn3)C2)C1 (centres undefined),45.8%
25,Cc1ccc(C(=O)CN(C2=NCCCCC2)c2ccccc2)cc1,44.1%
26,O=C(NCC1CC1)Nc1ccc(OCC(F)(F)F)nc1,23.73%

row,SMILES,INHIBITION
1,Cc1cc(CN2C[C@@H]3COC[C@]3(CNC(=O)c3ccsc3)C2)no1,-2.25%
2,CC(C)Cc1noc(-c2ccc(NCc3noc(C(C)C)n3)nc2)n1,-26%
3,O=C(O)c1cnc(N2CC[C@H](N3CCOCC3)[C@H](CCCO)C2)c(Cl)c1,14%
4,CC(C)Oc1cccc(CN(C)C(=O)Cc2ccon2)c1,-24.6%
5,CN(c1ncc(C(=O)NCc2ccccc2)c(N)n1)C1CCCCC1,63.6%
6,Cc1cc(-c2nn(C)c(Cl)c2CN2CCN(C)C(C(=O)O)C2)no1 (centres undefined),59.4%
7,Cc1cccnc1C(Nc1nccc(C2CCCC2)n1)C1CC1 (centres undefined),0.164%
8,CC(C)CN1CC(O)CN(S(=O)(=O)c2ccc(F)cc2)CC1=O (centres undefined),34.3%
9,NS(=O)(=O)CC1CCCN1CCOc1ccccc1F (centres undefined),37.9%
10,CCc1cc(CN2CCCCC2c2ccc(F)cc2)on1 (centres undefined),65.7%
11,Cc1cnn(CCNCC(O)COc2ccc(Cl)cc2Cl)c1 (centres undefined),66.7%
12,OCCN1CCCC(c2nccnc2Oc2ccc(F)cc2)C1 (centres undefined),20.8%
13,O=C(NS(=O)(=O)c1ccc(C2CCCCC2)cc1)C1COCCO1 (centres undefined),46.4%
14,N[C@H]1CN(S(=O)(=O)Cc2ccccc2)C[C@@H]1C1CC1,-28.7%
15,CCN(Cc1c(C)nn(CC)c1C)S(=O)(=O)c1cnn(C)c1,11.8%
16,N#Cc1cn[nH]c1NCc1cc(I)cc(I)c1O,19.7%
17,Cc1ccc(OCCN(C)Cc2nccn2C)c(C)c1,55%
18,Cc1cc(N2CCc3c(ncn3C)C2)nc(N)n1,-14.9%
19,CN1CCN(Cc2cnc3n2CCN(C(=O)c2ccccn2)C3)CC1,40.4%
20,O=C(NCC(O)c1ccc(F)cc1F)c1cccnc1O (centres undefined),38.3%
21,CCc1ccc(C(=O)N2CCN(Cc3ccc(F)cc3)CC2)s1,68.5%
22,CN(CCC#N)C(=O)Cn1nnnc1C(C)(C)C,61.9%
23,COCCCN1CC2(CCCN(c3ncc(Cl)cc3F)C2)CCC1=O (centres undefined),37.7%
24,CCN(CC)C(=O)Cn1cc(C(=O)NCCc2scnc2C)nn1,10.6%
25,Cc1ccc(C(=O)NCc2ccc(N(C)C)cc2)cn1,32%
26,COc1cc(N2CCC3(CC2)CNC(=O)CO3)ncn1,16.6%
